HepG2 tox = counter-screen for TGF-b inhibitors: cytotoxicity in HepG2 cells; hit rate 0.76% among 410,000; Potency, µM (highest dose often 46.1 µM), actives largely listed as cytotoxic; HepG2 CAGA-GFP viability, ATP luminescence, 18 h; AID 588856
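HepG2 CAGA-GFP cells (1000/well, DMEM with 1% FBS) received compound, then TGF-beta at 500 pg/mL final, and were incubated 18 hours at 37 degrees C. Viability was read by CellTiter-Glo luminescence. Media-only wells were set as complete cell-killing and DMSO as no toxicity.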
TDP1 cell noCPT = qHTS for Inhibitors of human tyrosyl-DNA phosphodiesterase 1 (TDP1): qHTS in cells in absence of CPT; DT40 Tdp1-/- hTDP1 cells, no CPT, ATP luminescence, 48 h; Potency, µM (doses to about 46.2 µM), hits mostly inhibitors; hit rate 15% among 420,000; also: nearly all actives have a fitted effect of over 55% in size
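DT40 Tdp1-/-;hTDP1 cells, no CPT (DMSO vehicle only), 400 cells/well; compounds pin-transferred; ≥48 hr, 37 °C; CellTiter-Glo 30 min RT dark, luminescence read.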
TDP1 cell CPT = growth inhibition of DT40 Tdp1-/-;hTDP1 cells with camptothecin (screen for TDP1 inhibitors); chicken DT40 Tdp1-/-;hTDP1 cells + 20 nM CPT, ATP luminescence, 48 h; Potency, µM (doses to about 46.2 µM), most hits filed as inhibitors; hit rate 12% among 420,000; also: nearly all actives have a fitted effect of over 55% in size
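Chicken DT40 Tdp1-/- cells complemented with human TDP1, 400 cells/well, exposed to compounds plus 20 nM camptothecin for at least 48 h at 37 C; viability read as ATP content by CellTiter-Glo luminescence.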
TDP1 inh = inhibitors of human tyrosyl-DNA phosphodiesterase TDP1; Q9NUW8; recombinant TDP1, AlphaScreen DNA substrate cleavage; Potency, µM (highest dose often 130 µM), most hits filed as inhibitors; hit rate 0.28% among 350,000; AID 485290; also: nearly all actives have a fitted effect of over 40% in size
Target sequence (Q9NUW8 whole entry, looked up): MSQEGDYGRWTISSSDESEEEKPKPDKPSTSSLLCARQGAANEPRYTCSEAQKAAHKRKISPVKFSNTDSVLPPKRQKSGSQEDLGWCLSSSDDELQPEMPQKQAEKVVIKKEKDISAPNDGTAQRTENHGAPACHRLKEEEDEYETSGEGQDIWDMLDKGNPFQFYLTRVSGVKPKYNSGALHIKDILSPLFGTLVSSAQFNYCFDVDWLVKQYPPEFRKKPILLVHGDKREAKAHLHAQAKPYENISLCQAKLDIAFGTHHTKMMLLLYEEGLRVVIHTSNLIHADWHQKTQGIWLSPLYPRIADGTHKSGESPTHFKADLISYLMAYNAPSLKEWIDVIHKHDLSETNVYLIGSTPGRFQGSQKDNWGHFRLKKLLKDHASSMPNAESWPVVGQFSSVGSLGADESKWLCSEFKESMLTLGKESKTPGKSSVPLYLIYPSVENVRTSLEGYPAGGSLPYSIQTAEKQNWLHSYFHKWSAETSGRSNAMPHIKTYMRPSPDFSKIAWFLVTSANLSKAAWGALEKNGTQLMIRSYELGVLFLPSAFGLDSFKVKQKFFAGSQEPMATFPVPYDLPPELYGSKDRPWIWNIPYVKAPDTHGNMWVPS
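E. coli-derived human Tdp1, 1 nM final. Cpd preinc 15 min RT; substrate 15 nM final, 5 min RT; AS bead mix 10 ug/ml final, 10 min RT. Signal loss = tyrosine-FITC cleavage. No-enzyme wells = max signal.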
TGFb SMAD3 inh = TGF-b pathway inhibition | HepG2 CAGA-GFP TGF-b/SMAD3 reporter, GFP fluorescence, 18 h; TGF-beta stimulated, 500 pg/mL final | Potency, µM (titrated, usually from 46.1 µM), actives largely listed as inhibitors | hit rate 1.2% among 410,000 | AID 588855; also: nearly all actives have a fitted effect of over 65% in size
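TGF-beta reporter screen: HEPG2 CAGA-GFP, 1% FBS, 500 pg/mL TGF-beta final, 18 h; per-cell GFP summed per well; curves fitted and categorized by class.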
IL-1B inflam inh = inhibitors of inflammasome signaling (IL-1 beta secretion); THP-1 LPS/ATP IL-1B secretion, AlphaLISA, 16 h; active compounds read low; activity change, % at 57.5 µM; hit rate 4.7% among 360,000; AID 743279; in the data active = activity change below about -50%; inconclusive = mostly about -30% to -49%
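Secreted IL-1B measured by AlphaLISA bead assay after 16 h compound exposure of THP-1 cells; compounds (final up to 57.5 uM) added 1 h before LPS (250 ng/mL) and ATP (1.25 mM) stimulation; lower signal means less secretion.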
Numbers stand for hits; n = inactive; u = inconclusive; x = no result shown; ! = a repeat was not active; [ ] = another dose, or the depositor's remark. An excerpt weighted towards active compounds, which were near 18% of everything screened. Unless noted, calls follow the shape of the dose curve; as a rule, active = well fitted curve in the direction sought with a large enough effect; inconclusive = small, poorly fitted or top-dose-only effect, or another doubt; inactive = no such curve, though single readings can be large; an effect the other way counts as inactive or inconclusive.

SMILES | HepG2 tox | TDP1 cell noCPT | TDP1 cell CPT | TDP1 inh | TGFb SMAD3 inh | IL-1B inflam inh
COc1ccc(-n2c(C)nc3c(cnn3-c3ccc(C)c(C)c3)c2=O)cc1Cl | n | u | u | n | n | x
ClCCn1c(CCl)nc2ccc(Cl)cc21 | n | 16µM | u | x | n | n
COc1cc(Nc2ncc3c(n2)CCN(Cc2ccc(OC(C)C)c(OC)c2)C3)cc(OC)c1 | n | 13µM | 16.4µM | n | n | x
COc1ccc(N(CC(=O)NC2CCCC2)C(=O)Cn2nnc(-c3ccc(OC)c(OC)c3)n2)cc1 | n | n | n | n | u | n
O=C(c1ccc(CSc2nc3ccncc3n2Cc2cccc(F)c2)cc1)N1CCCCCC1 | n | 16µM | u | n | u | x
CC(/C=N/NC(=O)c1n[nH]c2c1CCC2)=C\c1ccccc1 | n | 1.3µM | 1.16µM | n | u | n
O=C(C[C@H]1C/C=C\CC[C@H](Cc2ccc(F)cc2)C(=O)OC[C@H]2CCCN2C1=O)N[C@H](CO)Cc1ccccc1 | n | 21µM | 23µM | n | n | n
Cc1cccc(Cl)c1NC(=O)N1CCN(c2ccnc3cc(Cl)ccc23)CC1 | n | 13µM | u | n | n | n
Cc1cccc(N=C2NN=C(c3ccccc3F)CS2)c1C | n | u | n | n | n | n
OC1OC[C@@H](O)[C@H](O)[C@H]1O (stereo partly drawn) | x | x | x | n | x | x
Cc1cc(C)c2c3c(oc2n1)C(=O)N(c1cccc(Cl)c1)CC(=O)N3 | n | u | n | x | u | n
O=C1C(SCCO)=C(SCCO)C(=O)c2ccccc21 | 7.1µM! | 0.16µM | 0.052µM | n | 3.2µM | -54
CCc1ccc(NC(=O)CSc2ccc(-c3ccccn3)nn2)cc1 | n | 23.1µM | u | n | u | n
Cc1ccc(OCc2cc(C(=O)N3CC4C[C@@H]5CC3C[C@H](C4)C5)no2)cc1C | n | u | u | n | n | n
CCN(C[C@H]1N[C@@](CC)(C(=O)OC)[C@H]2C(=O)N(Cc3ccccc3)C(=O)[C@@H]12)C(=O)Nc1ccc(C(F)(F)F)cc1 | n | 6.51µM | n | n | n | -108.1
O=C(CN1CCCC1c1cccs1)Nc1cc(S(=O)(=O)N2CCCCC2)ccc1Cl (stereo not drawn) | n | u | 16µM | x | n | n
O=C1CS(=O)(=O)C2(C(=O)N(Cc3ccccc3)c3ccccc32)N1c1ccc(F)c(Cl)c1 (stereo not drawn) | n | u | n | n | n | x
O=C(/C=C/c1ccccc1Cl)OCC(=O)c1ccc[nH]1 | n | n | n | x | n | n
Cc1ccc(/C=C2\C(=O)ON=C2c2ccccc2)o1 | n | n | n | n | n | n
Cc1c(CCC(=O)N2CCC(C(=O)O)CC2)c(=O)oc2cc3oc4c(c3cc12)CCCC4 | n | 15µM | u | x | n | n
CCOc1ccc(S(=O)(=O)c2c(C(=O)c3ccc(CC)cc3)cnc3ccc(C)cc23)cc1 | n | 23µM | u | n | n | x
CC(NC(=O)CCSc1nc(-c2ccc3c(c2)OCO3)cc(C(F)(F)F)n1)c1ccccc1 (stereo not drawn) | n | u | 23µM | n | n | n
Cc1cc(NC(=O)c2c(F)cccc2Cl)n(-c2nc3ccccc3[nH]2)n1 | n | 23µM | u | n | u | n
Cc1ccc(O)c(C(=O)c2cc(C#N)c(=O)n(Cc3ccccc3)c2)c1 | n | 9.2µM | 16µM | n | n | n
CCOc1ccc(N2C(=O)C3=C(C(c4ccc(Cl)cc4)=NCCN3)C2c2cccnc2)cc1 (stereo not drawn) | n | u | u | n | n | n
SMILES | HepG2 tox | TDP1 cell noCPT | TDP1 cell CPT | TDP1 inh | TGFb SMAD3 inh | IL-1B inflam inh
Cc1ccc(-n2ncc3c(SCC(N)=O)ncnc32)cc1C | n | u | u | x | n | n
CC(C)C[C@@H](CC(=O)N[C@@H](CCC(=O)O)CC(=O)O)NC(=O)[C@@H]1CCCC[C@H]1NC(=O)C[C@@H](NC(=O)C[C@H](Cc1c[nH]c2ccccc12)NC(=O)[C@@H]1CNCC[C@H]1N)C(C)C | x | x | x | n | x | x
COc1ccc(C(c2c(C)n(C)n(-c3ccccc3)c2=O)c2c(C)n(C)n(-c3ccccc3)c2=O)c(OC)c1OC | n | n | u | x | n | n
COc1ccccc1S(=O)(=O)N(C)C[C@H]1OCc2cn(nn2)CCCC(=O)N([C@@H](C)CO)C[C@@H]1C | n | n | n | x | n | n
COc1ccc(C(=O)Nc2noc3ccccc23)cc1 | n | n | n | n | x | x
CCOc1ccc(Br)cc1C1C(C(=O)OC)=C(C)NC2=C1C(=O)c1ccccc12 (stereo not drawn) | n | u | u | x | n | x
COc1ccc(Cl)cc1C(=O)Nn1cnnc1 | n | n | n | x | n | n
COc1ccccc1CC(=O)NO | x | n | n | x | x | x
Cc1ccccc1-c1nc2cc(Cl)ccc2o1 | n | n | n | n | u | n
COc1cc(C(=O)NC(c2ccc(Cl)cc2)c2cc(Cl)c3cccnc3c2O)cc(OC)c1OC (stereo not drawn) | n | 5.2µM | 10µM | n | n | x
COC(=O)C1CCN(S(=O)(=O)c2c[nH]c(=O)[nH]c2=O)CC1 | n | n | n | x | n | n
COc1cc(OC)c(C(=O)O/N=C(\N)c2ccc(C)cc2)cc1OC | n | u | u | x | n | u
COc1ccccc1NS(=O)(=O)c1cc(NC(=O)C2CCCC2)ccc1N1CCOCC1 | n | u | 15µM | n | u | n

Screening results from PubChem BioAssay.
